Source: PubChem
The list is not random: actives were taken first. Their share in the collection is about 3.5%.
Anthrax LF inh2 – inhibitors of Bacillus anthracis lethal factor protease. P15917. multiplex microsphere protease cleavage assay, LF. inhibition, % at 10 µM. 360,000 compounds, 0.12% hits; note: plate controls were buffer without enzyme for full effect and enzyme alone for no effect
Autofluor counter – compound fluorescence in toxin protease inhibitor counterscreen; 360,000 compounds, 3.1% hits; AID 624483; fluorescence intensity (no concentration beside the values); compound autofluorescence counterscreen, microsphere flow cytometry; hits give high values; in the data active = fluorescence intensity above about 16000; inconclusive = no clear call, values can overlap the other calls
BoNT-F LC inh – BoNT F light chain protease inhibition; 360,000 compounds, 0.22% hits; Multiplex microsphere protease cleavage assay, flow cytometry; inhibition, % at 10 µM; in the data active = inhibition above about 35%, passing the limit was not always enough; inconclusive = no clear call, values can overlap the other calls; note: plate controls were buffer without enzyme for full effect and enzyme alone for no effect
BoNT A protease – inhibitors of Botulinum neurotoxin A light chain protease. multiplex microsphere protease substrate cleavage, flow cytometry. inhibition, % at 10 µM. 360,000 compounds, 0.17% hits; note: plate controls were buffer without enzyme for full effect and enzyme alone for no effect
* = called active by the depositor; ? = inconclusive. Cut-off read from the data, not from the text of the source, unless noted: active = inhibition above about 30%; inconclusive = no clear call, values can overlap the other calls; inactive = below that.

SMILES	Anthrax LF inh2	Autofluor counter	BoNT-F LC inh	BoNT A protease
N#Cc1ccc(CSc2nnc(-c3cccs3)n2-c2ccccc2)cc1	-2	9086	5	1
C[C@H](N)c1nnc(SCc2c(Cl)cccc2Cl)o1	12	9009	2	2
Cc1ccccc1-c1noc(C2CCCCC2)n1	-2	22659*	-4	?
CC(=O)Nc1cc2c(cc1C(=O)C(C)C)OCCO2	-3	3774	5	-1
Cc1ccc(CNC(=O)c2ccc(Br)o2)cc1	-6	5929	3	0
Cc1ccc(S(=O)(=O)N2CCOCC2)cc1C(=O)N1CCN(c2ccc(C(F)(F)F)cn2)CC1	3	4214	-4	0
COC(=O)c1sccc1NC(=O)c1cc(-c2cc(C)ccc2C)nc2ccccc12	-3	21965*	2	3
COCCN(C(=O)COC(=O)c1nc(Cl)ccc1Cl)c1c(N)n(Cc2ccccc2)c(=O)[nH]c1=O	-2	4829	46*	3
NC(=O)CSc1nnc(Cc2cccs2)n1C1CCCCC1	3	19288*	0	2
Fc1ccccc1N1CCN(Cc2ccc3c(c2)OCO3)CC1	0	21279*	3	4
Cc1oc2c(c1C(=O)Nc1ccc(C(=O)O)cc1)CCCC2	-2	17117*	1	-1
O=S(=O)(NC1CCCCC1)c1ccc(N2CCOCC2)nc1	-3	6328	7	0
COc1ccc(CN(C)S(=O)(=O)c2ccc3c(c2)OCCO3)cc1	-3	5557	1	-1
Cc1cc(C(=O)N2CCC3(CC2)OCCO3)cs1	1	21544*	-4	?
O=C(COC(=O)CNC(=O)C12CC3CC(CC(C3)C1)C2)Nc1ccccc1	-16	19773*	11	?
Cc1cccc(N2C(=O)CC(N3CCN(c4cccc(C(F)(F)F)c4)CC3)C2=O)c1 (stereo not given)	0	20300*	-2	?
CC(C(=O)Nc1ccc(Cl)cc1)c1ncc(C(F)(F)F)cc1Cl (stereo not given)	-1	20389*	-2	1
COCCN(C(=O)COC(=O)c1sccc1C)c1c(N)n(Cc2ccccc2)c(=O)[nH]c1=O	1	4856	2	-2
CCn1c(=O)c2ccccc2n2c(SCC(=O)N3CCCc4ccccc43)nnc12	-3	24095*	-6	-4
Cc1ccccc1-n1c(=O)c(C#N)cc2c(=O)n3ccccc3nc21	0	21339*	-7	?
CC(C)NC(=O)CC1OC(=O)c2ccccc21 (stereo not given)	-1	23103*	0	0
CC1CCCC(C)N1C(=O)COC(=O)CSc1ccc(C(N)=O)cc1[N+](=O)[O-] (stereo not given)	-18	21171*	-110	-64
Cc1cc(-c2nnc(SCC(=O)Nc3ccc(F)cc3F)n2N)n[nH]1	-2	4839	-4	-2
Cc1csc(SCC(=O)Nc2ccc(Cl)cn2)n1	1	4502	-4	0
CN(C)c1nc(N)c2nccnc2n1	-1	2759	-7	0
SMILES	Anthrax LF inh2	Autofluor counter	BoNT-F LC inh	BoNT A protease
CCOC(=O)N1CCC(Nc2c(-c3ccc(C)cc3)c(=O)c2=O)CC1	0	4037	12	0
O=C1c2cccc(NCCCNCCO)c2C(=O)c2cccc(NCCCNCCO)c21	-56	2093	-102	30*
CCC(=O)n1nc(-c2ccccc2)nc1SCC(=O)Nc1ccc(C)cc1	-1	21542*	-3	-1
COC(=O)c1sc(=S)n(-c2cc(F)ccc2F)c1N	0	19767*	-2	-1
CCc1ccc(OCC(=O)Nc2cc(S(=O)(=O)CC)ccc2O)cc1	0	17897*	4	4
CCCN1CNC(=S)N(c2cccc(C)c2C)C1	-19	14518	22	?
O=C(OCC(=O)N1CCCC1)c1cc(Cl)ccc1Cl	4	3211	-15	0
O=C(Cn1c(C(F)(F)F)nc2ccccc21)c1ccc(Cl)cc1	3	18546*	2	3
CCNC(=O)C1(C)CCN(C(=O)c2cccnc2SC)C1 (stereo not given)	5	3122	0	0
CCC(CC)NC(=O)c1ccc2c(c1)OCCO2	-1	23941*	-5	-2
COc1ccc(-c2nnc(SCCC(=O)O)n2-c2ccccc2)cc1OC	-2	25005*	-8	-5
COc1ccccc1CNC(=O)c1ccccc1N(C)S(C)(=O)=O	0	19853*	2	2
CCOc1nc(-c2ccc(OC)cc2)ccc1-c1noc(C)n1	-2	21728*	-4	?
CN(C)S(=O)(=O)c1cccc(C(=O)Nc2cc3c(cc2C(=O)O)OCCCO3)c1	-1	3591	24	0
O=C1c2ccccc2C(=O)N1CCCc1nc2ccccc2c(=O)n1CCCn1ccnc1	1	19567*	-12	-9
C=CCn1c(CNC(=O)c2ccccc2F)nnc1SCC(=O)N1CCOCC1	-2	?	-7	-2
CC1=Nn2c(nnc2-c2ccco2)SC1	0	22078*	3	2
CC(NC(=O)Cc1ccc(Br)cc1)c1ccccc1 (stereo not given)	-20	3155	-18	1
CCc1nnc(NC(=O)CC(C)c2ccccc2)s1 (stereo not given)	-7	4441	0	-1
O=C(CCNc1ccccc1)c1cccc([N+](=O)[O-])c1	-9	20571*	4	7
COc1ccc(C(=O)NCc2cccnc2)cc1S(=O)(=O)N1CCOCC1	1	21445*	-5	?
Cc1cc(C(=O)N2CCC2(C)C(=O)NS(=O)(=O)c2ccc(Cl)cc2)nn1C (stereo not given)	-6	2905	-1	0
Brc1ccc(-c2nn3c(Cc4ccccc4)nnc3s2)o1	0	3422	1	-1
CCOC(=O)/C(=C\c1ccccc1)C(=O)CCN1CCOCC1	2	3510	3	-1
CC(=O)c1cccc(NC(=O)CCN2C(=O)C3C4CCC(C4)C3C2=O)c1 (stereo not given)	0	?	7	1
SMILES	Anthrax LF inh2	Autofluor counter	BoNT-F LC inh	BoNT A protease
CS(=O)(=O)N1CCN(c2ccc([N+](=O)[O-])c(NCCN3CCOCC3)c2)CC1	-13	18351*	-13	-5
Cc1c(NS(=O)(=O)c2ccc3[nH]c(=O)[nH]c3c2)c(=O)n(-c2ccccc2)n1C	1	20240*	6	6
CCOc1cccc(OCCCCN2CCOCC2)c1	1	2461	0	0
O=C(NNS(=O)(=O)c1ccc(Br)cc1)c1ccncc1	-2	20766*	-2	-2
Cc1nnc(SCc2cc([N+](=O)[O-])cc3c2OCOC3)[nH]c1=O	0	5339	0	1
Cc1cccc(Oc2cnn(C(C)(C)C)c(=O)c2Cl)c1	-4	10209	-13	-2
O=C(NCCN1CCOCC1)c1ccc(-c2ccccc2)cc1	-1	20391*	7	7
